PubChem BioAssay (NCATS)
Results filed as inconclusive are left out. Calls of active or inactive are those of the source. Unless noted, the call rests on the fitted dose curve.

How the values were obtained:
[1] = biological target: Lysosomal acid glucosylceramidase (Homo sapiens) (UniProt P04062); assay: Glucocerebrosidase-p2 (AID 348; in the data active means potency below about 10 µM; further: potency means the concentration at half of the fitted maximal effect); conditions: purified GBA, blue fluorogenic substrate, 40 min
Sequence of Lysosomal acid glucosylceramidase (Homo sapiens) (P04062 whole entry, looked up): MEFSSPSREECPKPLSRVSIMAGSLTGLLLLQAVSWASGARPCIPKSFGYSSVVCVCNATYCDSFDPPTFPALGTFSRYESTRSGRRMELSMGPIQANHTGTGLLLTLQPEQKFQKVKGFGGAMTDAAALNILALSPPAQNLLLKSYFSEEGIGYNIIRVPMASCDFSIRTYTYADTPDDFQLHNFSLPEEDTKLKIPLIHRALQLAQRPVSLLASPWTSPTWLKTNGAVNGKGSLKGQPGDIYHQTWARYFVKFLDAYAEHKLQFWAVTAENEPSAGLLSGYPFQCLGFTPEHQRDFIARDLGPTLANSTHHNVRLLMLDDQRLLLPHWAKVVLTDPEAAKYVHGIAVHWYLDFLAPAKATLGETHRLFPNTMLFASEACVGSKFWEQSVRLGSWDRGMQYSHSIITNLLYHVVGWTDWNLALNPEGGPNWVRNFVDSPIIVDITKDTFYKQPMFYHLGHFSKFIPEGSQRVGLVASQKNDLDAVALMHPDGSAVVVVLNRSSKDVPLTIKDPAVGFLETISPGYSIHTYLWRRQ
In short: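 Normal human glucocerebrosidase (0.2 nM) with blue fluorogenic substrate (80 uM final) in citrate/phosphate pH 5.9 with 10mM sodium taurocholate, 0.01% tween-20; 40 min RT, NaOH/glycine stop; fluorescence Ex 365/Em 440; AC50 from a titration from 0.6 nM upwards.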

[2] = AP1 Signaling Pathway (AID 357; active means well fitted curve in either direction with a large enough effect, not every such curve was filed as active;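 further: ME-180 reporter cells stimulated with EGF at its EC50 level; on the % scale 0 is the no-effect control and ±100 the full control effect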); conditions: ME-180 AP-1-bla reporter, EGF-induced, beta-lactamase ratio, 5 h; at 7.69 µM (top of the series) unless noted
In short: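 Read-out was the 460nm/530nm emission ratio (excitation 405nm) after CCF4 loading for 2.5 hours at room temperature. Cells carried an AP-1-driven beta-lactamase reporter, were stimulated with EC50 EGF plus compound for 5 hours, and AC50 values came from titrations.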

[3] = biological target: Cytochrome P450 1A2 (Homo sapiens) (UniProt P05177); assay: p450-cyp1a2 (AID 410); conditions: recombinant CYP1A2, luciferin-ME demethylation, luminescence; series mostly up to 57 µM; further: potency means the concentration at half of the fitted maximal effect;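 on activity change, negative = inhibition: -100% = full effect of reference inhibitor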
Sequence of Cytochrome P450 1A2 (Homo sapiens) (P05177 whole entry, looked up): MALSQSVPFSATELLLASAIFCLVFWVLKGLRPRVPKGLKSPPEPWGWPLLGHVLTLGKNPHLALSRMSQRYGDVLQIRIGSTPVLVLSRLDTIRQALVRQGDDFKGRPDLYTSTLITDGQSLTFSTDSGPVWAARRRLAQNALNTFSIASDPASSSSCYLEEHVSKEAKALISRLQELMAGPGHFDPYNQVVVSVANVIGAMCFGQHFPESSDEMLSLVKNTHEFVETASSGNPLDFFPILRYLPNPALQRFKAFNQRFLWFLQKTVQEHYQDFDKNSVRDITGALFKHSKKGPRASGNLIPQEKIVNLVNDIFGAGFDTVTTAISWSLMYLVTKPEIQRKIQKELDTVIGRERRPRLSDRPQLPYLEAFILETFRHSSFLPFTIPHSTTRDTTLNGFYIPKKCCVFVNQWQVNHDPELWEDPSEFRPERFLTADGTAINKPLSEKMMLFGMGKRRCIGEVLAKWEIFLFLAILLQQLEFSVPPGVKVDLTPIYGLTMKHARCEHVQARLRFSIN
In short: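 Luminescent demethylation readout: Luciferin-ME (100uM, equal to Km) turned over by 20nM CYP1A2 for 60 min at room temperature after NADPH regeneration addition, following 10 min compound preincubation. Normalization used 57 uM furafylline as full inhibition.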

[4] = Stat Signaling Pathway (AID 446; active means well fitted curve in either direction with a large enough effect, not every such curve was filed as active;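 further: ME-180 cervical cancer cells given 40 pM IL-6 alongside compound; SIE-controlled beta-lactamase reporter measured as 460/530 nm FRET emission ratio; on the % scale 0 is the no-effect control and ±100 the full control effect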); conditions: ME-180 (cervical carcinoma) SIE beta-lactamase reporter, IL-6 stimulated, 5 h; at 7.69 µM (top of the series) unless noted
In short: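 Emission at 460 and 530 nm (excitation 405 nm) reports SIE-controlled beta-lactamase in ME-180 cells. Cells received compound with 40 pM IL-6 for 5 hrs at 37 C; data scaled between 300 pM IL-6 and 125 nM JAK-inhibitor controls.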

[5] = biological target: Glucocorticoid receptor (Homo sapiens) (UniProt P04150); assay: GR-EFC Redistribution (AID 451); conditions: CHO-K1 GR-EFC translocation, beta-gal luminescence, 2 h; further: potency means the concentration at half of the fitted maximal effect
Sequence of Glucocorticoid receptor (Homo sapiens) (P04150 whole entry, looked up, the tested form may be a part): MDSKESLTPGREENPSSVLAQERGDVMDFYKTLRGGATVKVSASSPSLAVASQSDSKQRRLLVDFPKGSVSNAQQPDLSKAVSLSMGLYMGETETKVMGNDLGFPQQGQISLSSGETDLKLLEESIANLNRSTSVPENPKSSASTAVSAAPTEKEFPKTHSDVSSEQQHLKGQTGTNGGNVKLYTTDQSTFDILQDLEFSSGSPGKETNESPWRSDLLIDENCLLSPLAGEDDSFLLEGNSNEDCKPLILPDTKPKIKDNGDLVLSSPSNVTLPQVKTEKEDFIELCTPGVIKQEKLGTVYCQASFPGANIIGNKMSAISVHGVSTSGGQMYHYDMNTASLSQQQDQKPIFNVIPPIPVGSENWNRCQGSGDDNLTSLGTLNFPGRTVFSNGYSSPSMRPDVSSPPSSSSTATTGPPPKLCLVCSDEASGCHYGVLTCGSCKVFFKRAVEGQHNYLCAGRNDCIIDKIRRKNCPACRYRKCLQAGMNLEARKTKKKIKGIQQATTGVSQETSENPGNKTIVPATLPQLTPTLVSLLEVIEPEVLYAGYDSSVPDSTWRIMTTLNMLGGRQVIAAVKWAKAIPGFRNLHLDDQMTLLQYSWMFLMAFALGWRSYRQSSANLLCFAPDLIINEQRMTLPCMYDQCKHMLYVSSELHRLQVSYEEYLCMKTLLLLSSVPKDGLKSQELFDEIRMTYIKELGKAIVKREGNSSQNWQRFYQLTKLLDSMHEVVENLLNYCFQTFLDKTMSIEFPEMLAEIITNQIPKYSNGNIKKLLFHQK
In short: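 CHO-K1 cells stably expressing nuclear-localized β-gal enzyme acceptor and GR fused C-terminally to the enzyme donor fragment; ligand-driven nuclear translocation restores β-gal by complementation. Compounds titrated up to 46 uM final, 2 h at 37 °C; luminescence read.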

[6] = biological target: Mitogen-activated protein kinase 10 (Mus musculus) (UniProt Q61831); assay: JNK3 AlphaScreen Assay (AID 530; active means well fitted curve in either direction with a large enough effect, not every such curve was filed as active;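 further: kinase came from lysate of stimulated human HepG2 cells; signal reports phosphorylation of biotinylated GST-cJun 1-79 at Ser73 with 10 µM ATP; on the % scale 0 is the no-effect control and ±100 the full control effect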); conditions: JNK3 lysate, c-Jun phosphorylation; series mostly up to 57.1 µM
In short: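 Phosphorylation of biotinylated GST-cJun(1-79) at Ser73 is measured by AlphaScreen proximity luminescence. Enzyme is JNK3 in HepG2 lysates activated with interleukin-1beta and tumor necrosis factor alpha; ATP is 10 uM final.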

[7] = biological target: 3',5'-cyclic-AMP phosphodiesterase 4B (Homo sapiens) (UniProt Q07343); assay: qHTS Assay for Inhibitors of PDE-IV (AID 607; active means well fitted activation curve with a large enough effect in the main read-out, with a control signal flat, not every such curve was filed as active; further: % of control where 0% means no effect); conditions: HEK293 ACTOne CNG channel cells, membrane potential fluorescence; series mostly up to 22.9 µM
Sequence of 3',5'-cyclic-AMP phosphodiesterase 4B (Homo sapiens) (Q07343 whole entry, looked up): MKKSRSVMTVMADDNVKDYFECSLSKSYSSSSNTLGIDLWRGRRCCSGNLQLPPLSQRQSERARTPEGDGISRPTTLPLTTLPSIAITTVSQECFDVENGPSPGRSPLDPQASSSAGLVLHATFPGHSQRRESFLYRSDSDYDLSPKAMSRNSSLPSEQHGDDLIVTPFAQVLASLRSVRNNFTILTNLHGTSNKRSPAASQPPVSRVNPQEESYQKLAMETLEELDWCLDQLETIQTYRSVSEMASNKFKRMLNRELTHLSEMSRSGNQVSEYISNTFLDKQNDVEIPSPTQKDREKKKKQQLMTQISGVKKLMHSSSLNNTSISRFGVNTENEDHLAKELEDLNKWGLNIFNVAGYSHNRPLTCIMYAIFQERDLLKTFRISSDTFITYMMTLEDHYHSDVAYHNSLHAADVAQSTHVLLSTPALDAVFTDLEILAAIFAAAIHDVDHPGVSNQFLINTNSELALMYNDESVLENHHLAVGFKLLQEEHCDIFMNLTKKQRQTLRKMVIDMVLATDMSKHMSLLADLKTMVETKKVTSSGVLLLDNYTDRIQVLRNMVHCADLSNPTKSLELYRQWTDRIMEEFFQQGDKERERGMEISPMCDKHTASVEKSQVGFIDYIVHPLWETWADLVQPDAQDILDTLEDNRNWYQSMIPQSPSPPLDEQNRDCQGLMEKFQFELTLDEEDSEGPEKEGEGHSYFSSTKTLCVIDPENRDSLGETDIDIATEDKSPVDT
In short: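 The readout is membrane depolarisation from a cAMP-sensing CNG channel, detected with a potential dye at ex 535/em 590. Cells were HEK293-derived (endogenous PDE-IV) at 1000 cells/well, titrated up to 22.9 uM final.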

[8] = biological target: Cytochrome P450 3A4 (Homo sapiens) (UniProt P08684); assay: qHTS Assay for Activators of Cytochrome P450 3A4 (AID 885; active means well fitted curve in the direction sought with a large enough effect; an effect the other way counts as inactive or inconclusive; further: nearly all actives have a fitted effect of over 65% in size; further: potency means the concentration at half of the fitted maximal effect); conditions: recombinant CYP3A4, Luciferin-PPXE luminescence, 60 min; series mostly up to 57.1 µM
Sequence of Cytochrome P450 3A4 (Homo sapiens) (P08684 whole entry, looked up): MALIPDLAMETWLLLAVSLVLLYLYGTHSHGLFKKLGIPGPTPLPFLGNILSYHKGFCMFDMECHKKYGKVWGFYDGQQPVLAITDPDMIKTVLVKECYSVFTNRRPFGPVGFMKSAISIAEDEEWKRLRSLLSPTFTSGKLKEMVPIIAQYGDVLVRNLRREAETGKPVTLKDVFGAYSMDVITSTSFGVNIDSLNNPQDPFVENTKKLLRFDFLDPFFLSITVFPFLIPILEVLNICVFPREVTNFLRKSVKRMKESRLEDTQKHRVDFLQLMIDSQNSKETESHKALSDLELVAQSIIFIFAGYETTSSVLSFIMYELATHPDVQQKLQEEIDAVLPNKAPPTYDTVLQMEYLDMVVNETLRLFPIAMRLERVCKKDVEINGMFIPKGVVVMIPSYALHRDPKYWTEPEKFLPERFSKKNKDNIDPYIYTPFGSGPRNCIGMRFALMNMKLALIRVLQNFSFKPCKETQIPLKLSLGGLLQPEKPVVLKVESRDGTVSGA
In short: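 Activators are scored by enhanced luminescence from CYP3A4 conversion of luciferin-PPXE (25uM, equal to KM) to luciferin, after 60 min at RT with an NADPH-regenerating system.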

[9] = qHTS Assay for Lipid Storage Modulators (AID 1519); conditions: Drosophila S3 cells, BODIPY lipid droplet/cell ratio, laser cytometry, cells loaded with oleic acid; for activity change, negative = inhibition: at 57.5 µM (top of the series)
In short: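 Cells seeded at 5,000 per well were treated with compounds over a concentration series and loaded with oleic acid (400 uM, as added). Lipid droplet fluorescence (488 nm excitation, 500-530 nm channel) was read by laser-scanning cytometry and normalized to 20 uM Triacsin C.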

[10] = Primary qHTS for small molecule stabilizers of the endoplasmic reticulum resident proteome: Secreted ER Calcium Modulated Protein (SERCaMP) assay (AID 1508630; active means well fitted curve in the direction sought with a large enough effect; an effect the other way counts as inactive or inconclusive; further: on the % scale 0 is the no-effect control and ±100 the full control effect); conditions: SH-SY5Y GLuc-SERCaMP (Gaussia luciferase released on ER calcium loss) secretion, thapsigargin, luminescence; series mostly up to 38.4 µM
In short: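 The SH-SY5Y reporter protocol was run at 3 concentrations up to 38.3 uM (primary) or 11 concentrations (follow-up): 16 h compound, 100 nM thapsigargin for 4 h, then extracellular luciferase luminescence.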

[11] = biological target: Cytochrome P450 3A4 (Homo sapiens) (UniProt P08684); assay: qHTS Assay for Inhibitors and Substrates of Cytochrome P450 3A4 (AID 884; active means well fitted curve in the direction sought with a large enough effect; an effect the other way counts as inactive or inconclusive; further: nearly all actives have a fitted effect of over 50% in size; further: potency means the concentration at half of the fitted maximal effect); conditions: recombinant CYP3A4, Luciferin-PPXE luminescence; series mostly up to 57.1 µM
In short: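 Luminescent readout of luciferin produced by CYP3A4 (20 nM) dealkylation of Luciferin-PPXE, 25 uM (its KM). NADPH-driven reaction ran 60 min at RT after 10 min compound preincubation; data scaled to 57 uM ketoconazole as 100% inhibition.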

[12] = biological target: Cytochrome P450 2D6 (Homo sapiens) (UniProt P10635); assay: qHTS Assay for Inhibitors and Substrates of Cytochrome P450 2D6 (AID 891; active means well fitted curve in the direction sought with a large enough effect; an effect the other way counts as inactive or inconclusive; further: potency means the concentration at half of the fitted maximal effect; nearly all actives have a fitted effect of over 60% in size); conditions: recombinant CYP2D6, luciferin-ME EGE luminescence; series mostly up to 57.1 µM
Sequence of Cytochrome P450 2D6 (Homo sapiens) (P10635 whole entry, looked up): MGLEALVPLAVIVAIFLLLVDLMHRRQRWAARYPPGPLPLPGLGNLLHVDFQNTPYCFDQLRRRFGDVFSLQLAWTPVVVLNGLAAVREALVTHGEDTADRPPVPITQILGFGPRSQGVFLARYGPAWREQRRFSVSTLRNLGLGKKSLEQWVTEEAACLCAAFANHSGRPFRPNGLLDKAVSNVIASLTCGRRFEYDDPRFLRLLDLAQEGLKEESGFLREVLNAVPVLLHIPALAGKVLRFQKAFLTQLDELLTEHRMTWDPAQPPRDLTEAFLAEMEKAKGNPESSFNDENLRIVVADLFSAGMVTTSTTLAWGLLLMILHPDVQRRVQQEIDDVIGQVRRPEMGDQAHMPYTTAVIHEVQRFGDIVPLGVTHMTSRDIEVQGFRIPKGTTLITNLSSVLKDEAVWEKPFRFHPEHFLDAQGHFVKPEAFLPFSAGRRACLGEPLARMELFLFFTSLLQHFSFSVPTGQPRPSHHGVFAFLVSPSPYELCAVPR
In short: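 Luminescent read-out of luciferin formed by 5 nM human CYP2D6 demethylating 30 uM Luciferin-ME EGE (Km level) over 60 min at room temperature after NADPH regeneration addition. Data normalized to full inhibition by 1.43 uM quinidine.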

[13] = measured here: cell count channel max response
[14] = measured here: lipid channel max response

COc1ccc(C(=O)N2CCC3(CCCN(Cc4ccccc4OC)C3)CC2)cc1
inactive: Potency [1] > 11.4 µM | activity change, negative = inhibition [2] 0.332% | Potency [3] | activity, negative = inhibition [4] -6.54% | Potency [5] > 46 µM | Potency [6] | Potency [7] | Potency [8] | activity change, negative = inhibition [9] -0.879% | outcome [10]
-6.45%: max response [9, 14]
-8.51%: max response [9, 13]

COc1ccccc1CN1CCCC2(CCN(C(=O)c3c(C)noc3C)CC2)C1
inactive: Potency [1] > 11.4 µM | activity change, negative = inhibition [2] -9.04% | Potency [3] | activity, negative = inhibition [4] -7.32% | Potency [5] > 46 µM | Potency [6] | Potency [7] | Potency [8] | activity change, negative = inhibition [9] 1.7% | outcome [10]
17.9%: max response [9, 14]
14.6%: max response [9, 13]

CS(=O)(=O)N1CCC2(CCCN(C(c3ccccc3)c3ccccc3)C2)CC1
inactive: Potency [1] > 11.4 µM | activity change, negative = inhibition [2] -6.2% | Potency [3] | activity, negative = inhibition [4] 12.1% | Potency [5] > 46 µM | Potency [6] | Potency [7] | Potency [8] | activity change, negative = inhibition [9] 2.84% | outcome [10]
16.2%: max response [9, 14]
13.3%: max response [9, 13]
active: Potency [11] 3.98 µM | Potency [12] 5.01 µM

O=C(c1cnccn1)N1CCC2(CC1)CN(C(c1ccccc1)c1ccccc1)C2
active: Potency [3] 25.1 µM | Potency [8] 12.6 µM | Potency [12] 6.31 µM
inactive: Potency [1] > 11.4 µM | activity change, negative = inhibition [2] -2% | activity, negative = inhibition [4] -4.86% | Potency [5] > 46 µM | Potency [6] | Potency [7] | Potency [11] | activity change, negative = inhibition [9] 1.71% | outcome [10]
10.5%: max response [9, 14]
6.7%: max response [9, 13]

CC(C)CN1CCCC2(CCN(S(=O)(=O)c3ccccc3)CC2)C1
15.5%: max response [9, 14]
inactive: Potency [1] > 11.4 µM | activity change, negative = inhibition [2] 1.33% | Potency [3] | activity, negative = inhibition [4] 0.203% | Potency [5] > 46 µM | Potency [6] | Potency [7] | Potency [8] | activity change, negative = inhibition [9] 2.73% | outcome [10]
12.5%: max response [9, 13]

Cn1cccc1C(=O)N1CCC2(CCCN(Cc3ccc(C#N)cc3)C2)CC1
18.2%: max response [9, 14]
17.2%: max response [9, 13]
active: Potency [3] 12.6 µM
inactive: Potency [1] > 11.4 µM | activity change, negative = inhibition [2] 10.6% | activity, negative = inhibition [4] -1.12% | Potency [5] > 46 µM | Potency [6] | Potency [7] | Potency [8] | activity change, negative = inhibition [9] 1.29% | outcome [10]

Cc1noc(C)c1C(=O)N1CCC2(CC1)CCN(c1ccncc1)CC2
9.32%: max response [9, 13]
12.2%: max response [9, 14]
inactive: Potency [1] > 11.4 µM | activity change, negative = inhibition [2] 10.3% | Potency [3] | activity, negative = inhibition [4] 8.12% | Potency [5] > 46 µM | Potency [6] | Potency [7] | Potency [8] | activity change, negative = inhibition [9] 1.45% | outcome [10]

Cc1noc(C)c1C(=O)N1CCC2(CCCN(c3ccncc3)C2)CC1
15.3%: max response [9, 13]
23.4%: max response [9, 14]
inactive: Potency [1] > 11.4 µM | activity change, negative = inhibition [2] 6.75% | Potency [3] | activity, negative = inhibition [4] 8.27% | Potency [5] > 46 µM | Potency [6] | Potency [7] | Potency [8] | activity change, negative = inhibition [9] 5.44% | outcome [10]

Cn1cccc1C(=O)N1CCC2(CCCN(Cc3ccccc3)C2)CC1
2.52%: max response [9, 13]
inactive: Potency [1] > 11.4 µM | activity change, negative = inhibition [2] -4.68% | Potency [3] | activity, negative = inhibition [4] -3.12% | Potency [5] > 46 µM | Potency [6] | Potency [7] | Potency [8] | activity change, negative = inhibition [9] 3.59% | outcome [10]
8.85%: max response [9, 14]

O=C(Nc1cccc(F)c1)N1CC[C@@]2(CCCN(C(=O)c3cc(C(F)(F)F)cc(C(F)(F)F)c3)C2)C1
inactive: Potency [1] > 11.4 µM | activity change, negative = inhibition [2] -8.61% | Potency [3] | activity, negative = inhibition [4] -4.49% | Potency [5] > 46 µM | Potency [6] | Potency [7] | Potency [8] | activity change, negative = inhibition [9] 5.77% | outcome [10]
-3.02%: max response [9, 13]
6%: max response [9, 14]

O=C(c1cc(C(F)(F)F)cc(C(F)(F)F)c1)N1CCC[C@@]2(CCN(c3ccccc3)C2)C1
10.6%: max response [9, 13] | max response [9, 14]
inactive: Potency [1] > 11.4 µM | activity change, negative = inhibition [2] 0.763% | Potency [3] | activity, negative = inhibition [4] 2.5% | Potency [5] > 46 µM | Potency [6] | Potency [7] | Potency [8] | activity change, negative = inhibition [9] -3.81% | outcome [10]

COC(=O)N1CCC2(CCCN(Cc3nccs3)C2)CC1
inactive: Potency [1] > 11.4 µM | activity change, negative = inhibition [2] -9.45% | Potency [3] | activity, negative = inhibition [4] -5.19% | Potency [5] > 46 µM | Potency [6] | Potency [7] | Potency [8] | activity change, negative = inhibition [9] 5.26% | outcome [10]
10.9%: max response [9, 14]
2.22%: max response [9, 13]

COCC(=O)N1CCC2(CCCN(c3ccncc3)C2)CC1
-7.49%: max response [9, 13]
0.42%: max response [9, 14]
inactive: Potency [1] > 11.4 µM | activity change, negative = inhibition [2] 3.93% | Potency [3] | activity, negative = inhibition [4] -8.03% | Potency [5] > 46 µM | Potency [6] | Potency [7] | Potency [8] | activity change, negative = inhibition [9] 3.88% | outcome [10]

CN1CC[C@@]2(CCCN(C(=O)c3cc(C(F)(F)F)cc(C(F)(F)F)c3)C2)C1
-1.13%: max response [9, 13]
2.81%: max response [9, 14]
inactive: Potency [1] > 11.4 µM | activity change, negative = inhibition [2] -0.328% | Potency [3] | activity, negative = inhibition [4] 13.1% | Potency [5] > 46 µM | Potency [6] | Potency [7] | Potency [8] | activity change, negative = inhibition [9] 1.24% | outcome [10]
